High-throughput results: PubChem, Pan Lab, Icahn School of Medicine at Mount Sinai
ROC1-CUL1 inh: inhibitors of human ROC1-CUL1 ubiquitin ligase activity; E3 ubiquitin-protein ligase RBX1 (Homo sapiens) + Cullin-1 (Homo sapiens), P62877+Q13616; in vitro K48 di-Ub FRET, acceptor:donor ratio, 45 min; inhibition, % at 10 µM; 140,000 tested, 0.6% active; AID 1347404, 2020; in the data active = inhibition above about 25%
The depositor's hits bear a star. Only a selection was taken, and hits are over-represented in it overall.

Screening C1=CC2c3c(ccc4ccccc34)NC(c3cccc4ccccc34)C2C1 (stereo unspecified) returned ROC1-CUL1 inh -6.4.
For CC1=NN(c2ccc(S(N)(=O)=O)cc2)C(=O)C1=Nc1ccc(N(C)C)cc1 the results were ROC1-CUL1 inh 64.2*.
For COc1cccc(CNC(=O)N2CCC(Cn3cc(CO)nn3)CC2)c1 the results were ROC1-CUL1 inh 36.0*.
For COc1ccc(C(=O)NNC(=O)CSc2nnc(C)n2-c2ccc(C)cc2)cc1 the results were ROC1-CUL1 inh -2.8.
`Cc1ccc(NC(=O)CN2C(=O)S/C(=C\c3cccn3-c3cccc(C(=O)O)c3)C2=O)c(C)c1` gave ROC1-CUL1 inh 72.3*.
`CC(=O)N=C1CC(=NS(=O)(=O)c2ccc(C)cc2)CC(=NC(C)=O)C1=O` gave ROC1-CUL1 inh -1.0.
For Cc1ccc(NC(=O)CN2C(=O)S/C(=C\c3ccccn3)C2=O)cc1C the results were ROC1-CUL1 inh -0.2.
For COc1ccc(/C=C2/C(=N)N3N=C(C(F)(F)F)SC3=NC2=O)c(OC)c1OC the results were ROC1-CUL1 inh 6.3.
CC(C)(C)c1cc(C(=O)N2CC(c3ccccc3)C2)cc(C(C)(C)C)c1 was read as ROC1-CUL1 inh 5.9.
For FC(F)(F)c1nc(Nc2ccc(Cl)c(Cl)c2)sc1-c1ccccc1 the results were ROC1-CUL1 inh -10.9.
Screening CC#CCN1C(=O)NC(CCc2ccccc2)(C2CCN(Cc3ccc(OC)c(C)c3C)CC2)C1=O (stereo unspecified) returned ROC1-CUL1 inh 2.5.
For Cc1ccc2c(c1)C1=C3C(=CC4(C)CC(C)(C)CC3(C4)N2)CC(C)(C)C1 (stereo unspecified) the results were ROC1-CUL1 inh -1.1.
`O=C(Nc1cc2nn(-c3ccccc3)nc2cc1Cl)c1ccccc1Br` gave ROC1-CUL1 inh 11.2.
For COc1cnc2c(=O)n(C)c(=O)n(C)c2n1 the results were ROC1-CUL1 inh 2.0.
Screening COC(=O)c1c(C)sc(-c2c(-c3ccc(OC)c(F)c3)[nH]c3c2c(=O)n(C)c(=O)n3C)c1O returned ROC1-CUL1 inh 3.2.
Nc1cc2nsnc2cc1Br was read as ROC1-CUL1 inh 96.4*.
`CCN(CC)c1ccc(/C=C2/C(=O)NN(c3cccc(Br)c3)C2=O)cc1` gave ROC1-CUL1 inh 0.3.
`CS(=O)(=O)Oc1ccc2c(-c3ccccc3C(=O)O)c3ccc(=O)c(I)c-3oc2c1I` gave ROC1-CUL1 inh 116.9*.
Screening CCOc1ccc(NC(=O)CN2C(=O)S/C(=C/c3cc(C)n(-c4cc(C)ccn4)c3C)C2=O)cc1 returned ROC1-CUL1 inh 7.0.
For Cc1nc(C(C)N(C)Cc2c(C(=O)N3CCCCC3)nc3sccn23)c(C)s1 (stereo unspecified) the results were ROC1-CUL1 inh -2.8.
`Nc1ccc2cccc(C(=O)O)c2n1` gave ROC1-CUL1 inh 69.9*.
`O=c1c2c(nc(SCc3ccccc3)n1CC1CCCC1)-c1ccccc1CC21CCCC1` gave ROC1-CUL1 inh 3.2.
Cn1cc(CN2C[C@H]3OC(=O)N(CCCc4ccc(F)cc4)[C@H]3C2)cn1 was read as ROC1-CUL1 inh -0.4.
For CN(C)c1ccc(-n2cccc2/C=C2\C(=O)NC(=S)N(c3ccc(Br)cc3)C2=O)cc1 the results were ROC1-CUL1 inh 6.9.
Cc1oc2nc3c(c(=O)n(Cc4cccc(Cl)c4)c(=O)n3C)n2c1C was read as ROC1-CUL1 inh 1.8.
Cc1nc2ccccc2n1Cc1cc(C(=O)NC(C)c2ccncn2)n[nH]1 (stereo unspecified) was read as ROC1-CUL1 inh -7.3.
Cc1ccc2nc(-c3ccc(N4C(=O)CC(N5CCCC(C(N)=O)C5)C4=O)cc3)sc2c1 (stereo unspecified) was read as ROC1-CUL1 inh 8.0.
For CCC(=O)N1CCCC1C(=O)Nc1cccc(-c2cc3ccccc3[nH]2)c1 (stereo unspecified) the results were ROC1-CUL1 inh -7.7.
`Cc1ccccc1NS(=O)(=O)c1ccccc1F` gave ROC1-CUL1 inh 6.8.
Screening C/C(=N\n1c(-c2ccc(Cl)cc2)n[nH]c1=S)c1ccc(Cl)c(Cl)c1 returned ROC1-CUL1 inh 13.6.
Screening CCc1ccc(OCC(=O)Nc2ccc(S(=O)(=O)N3CCCCC3)cc2)cc1 returned ROC1-CUL1 inh 1.2.
Screening O=C1/C(=C/c2ccccc2OCc2ccccc2Cl)C(c2ccccc2)=NN1c1ccc([N+](=O)[O-])cc1 returned ROC1-CUL1 inh -2.9.
COc1cc2c(c(O)c1OC)C(=O)C(=O)CC=C2 was read as ROC1-CUL1 inh 32.5*.
Screening O=C(O)c1cccc(N=C2C(=O)c3ccccc3C(=O)C2N2CCOCC2)c1 (stereo unspecified) returned ROC1-CUL1 inh 54.4*.
